What all share (design): scale not given: direction of the effect not stated beside the values
The target of experiment [1] is Protein translocase subunit SecA (Escherichia coli (strain K12)) (UniProt P10408). As to the kind of experiment: Assay to Identify E. coli SecA ATPase Inhibitors. Type of experiment: functional. The settings on record: 30 µM.
Experiment [2] addresses T1, Ubiquitin-activating enzyme e1, putative (Leishmania donovani (strain BPK282A1)) (UniProt E9BSI1).
T1 sequence (whole entry): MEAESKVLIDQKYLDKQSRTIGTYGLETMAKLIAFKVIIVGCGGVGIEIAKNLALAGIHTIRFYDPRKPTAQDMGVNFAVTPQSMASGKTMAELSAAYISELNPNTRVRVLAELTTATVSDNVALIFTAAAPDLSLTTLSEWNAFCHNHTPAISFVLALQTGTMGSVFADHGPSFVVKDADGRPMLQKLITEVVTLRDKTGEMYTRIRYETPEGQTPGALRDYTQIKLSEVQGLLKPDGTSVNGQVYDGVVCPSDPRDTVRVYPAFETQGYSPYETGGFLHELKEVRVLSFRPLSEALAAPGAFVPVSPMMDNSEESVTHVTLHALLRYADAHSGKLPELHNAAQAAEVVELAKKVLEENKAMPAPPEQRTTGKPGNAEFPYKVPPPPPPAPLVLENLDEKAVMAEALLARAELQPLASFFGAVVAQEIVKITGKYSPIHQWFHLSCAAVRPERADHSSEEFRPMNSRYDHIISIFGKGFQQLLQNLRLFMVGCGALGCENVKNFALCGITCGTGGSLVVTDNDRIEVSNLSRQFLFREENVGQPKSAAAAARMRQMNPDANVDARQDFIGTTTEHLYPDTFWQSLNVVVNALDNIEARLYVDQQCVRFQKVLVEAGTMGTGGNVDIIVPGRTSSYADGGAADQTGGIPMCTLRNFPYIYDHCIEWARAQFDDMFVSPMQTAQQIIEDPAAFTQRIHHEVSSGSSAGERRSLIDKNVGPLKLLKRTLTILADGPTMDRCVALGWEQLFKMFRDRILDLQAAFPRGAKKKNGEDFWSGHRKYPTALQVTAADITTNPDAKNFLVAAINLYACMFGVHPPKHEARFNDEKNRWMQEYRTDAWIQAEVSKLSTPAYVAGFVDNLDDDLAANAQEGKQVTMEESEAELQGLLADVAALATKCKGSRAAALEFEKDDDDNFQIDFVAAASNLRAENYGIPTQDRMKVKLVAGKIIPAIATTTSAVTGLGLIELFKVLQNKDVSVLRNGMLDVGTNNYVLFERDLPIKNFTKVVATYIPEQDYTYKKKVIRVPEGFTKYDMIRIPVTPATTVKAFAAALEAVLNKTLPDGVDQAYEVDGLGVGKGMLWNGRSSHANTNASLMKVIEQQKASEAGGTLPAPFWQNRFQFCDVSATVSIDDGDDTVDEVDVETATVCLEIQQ
In words: Leishmania donovani Ubiquitin Activating Enzyme (LdE1). Type of experiment: functional. To be noted: 30 µM.

Experiment [3] concerns the target AMP-activated protein kinase, AMPK (Homo sapiens) (UniProt P54646+O43741+P54619+Q9UGJ0+Q9Y478+Q13131+Q9UGI9). In words: AMP-dependent Kinase enzyme assay. An in vitro enzyme assay that detects ADP turnover that is directly proportional to AMPK activity. This uses naive AMPK that is activated during the assay with MK-8722. The settings on record: 30 µM. Type of experiment: functional.

Experiment [4] addresses Sialic acid-binding Ig-like lectin 9 (Homo sapiens) (UniProt Q9Y336). In words: Hs-Siglec9 ALPHAscreen SOP 20170721. To be noted: 10 µM. On the technique in general: In Alpha technology, singlet oxygen from a donor bead excites a nearby acceptor bead.
The subject of experiment [5] is Trypanosoma cruzi. As to the kind of experiment: Trypanosoma cruzi phosphomannomutase and mannose-1-phosphate guanylyltransferase assay. It is filed as functional. To be noted: 10 µM.
Experiment [6] deals with T2, Arginase-2, mitochondrial (Homo sapiens) (UniProt P78540).
T2 sequence (whole entry): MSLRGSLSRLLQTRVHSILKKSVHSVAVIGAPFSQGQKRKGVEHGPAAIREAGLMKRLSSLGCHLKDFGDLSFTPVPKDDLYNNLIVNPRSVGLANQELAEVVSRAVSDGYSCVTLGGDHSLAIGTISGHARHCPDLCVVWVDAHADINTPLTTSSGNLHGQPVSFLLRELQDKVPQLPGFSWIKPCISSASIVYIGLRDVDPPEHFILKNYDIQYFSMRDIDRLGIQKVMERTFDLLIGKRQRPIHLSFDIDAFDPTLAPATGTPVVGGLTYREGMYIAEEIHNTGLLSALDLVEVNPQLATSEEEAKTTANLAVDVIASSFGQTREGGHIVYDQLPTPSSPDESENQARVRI
In words: in vitro enzyme assay to detect the production of urea directly proportional to the activity of Arginase II. Note: in the data most compounds retested in dose-response had high values. It is filed as functional. The settings on record: 33.3 µM.

Experiment [7] addresses T3, Proteasome subunit beta (Trypanosoma cruzi) (UniProt O96673).
T3 sequence (whole entry): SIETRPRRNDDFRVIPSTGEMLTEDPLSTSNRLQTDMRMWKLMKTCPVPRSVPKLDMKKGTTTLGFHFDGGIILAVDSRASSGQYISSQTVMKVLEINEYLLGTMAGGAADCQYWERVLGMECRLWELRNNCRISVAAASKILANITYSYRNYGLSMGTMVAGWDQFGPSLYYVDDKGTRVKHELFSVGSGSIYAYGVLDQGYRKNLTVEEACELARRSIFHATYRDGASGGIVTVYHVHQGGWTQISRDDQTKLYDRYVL
In words: Trypanosoma cruzi proteasome chymotrypsin-like activity (TcProtChymo) assay. Note: in the data most compounds retested in dose-response had high values. It is filed as functional. To be noted: 9.37 µM.

The species named for experiment [8] is Homo sapiens. In words: To identify inhibition of the IFN signalling (Jak-Stat) pathway via expression of an eGFP reporter gene under the control of an IFN-stimulated response element (ISRE) containing MxA promoter. The settings on record: 30 µM. Type of experiment: functional.
Experiment [9] has as its target T4, Tyrosyl-tRNA synthetase, putative (Trypanosoma cruzi (strain CL Brener)) (UniProt Q4DSP6).
T4 sequence (whole entry): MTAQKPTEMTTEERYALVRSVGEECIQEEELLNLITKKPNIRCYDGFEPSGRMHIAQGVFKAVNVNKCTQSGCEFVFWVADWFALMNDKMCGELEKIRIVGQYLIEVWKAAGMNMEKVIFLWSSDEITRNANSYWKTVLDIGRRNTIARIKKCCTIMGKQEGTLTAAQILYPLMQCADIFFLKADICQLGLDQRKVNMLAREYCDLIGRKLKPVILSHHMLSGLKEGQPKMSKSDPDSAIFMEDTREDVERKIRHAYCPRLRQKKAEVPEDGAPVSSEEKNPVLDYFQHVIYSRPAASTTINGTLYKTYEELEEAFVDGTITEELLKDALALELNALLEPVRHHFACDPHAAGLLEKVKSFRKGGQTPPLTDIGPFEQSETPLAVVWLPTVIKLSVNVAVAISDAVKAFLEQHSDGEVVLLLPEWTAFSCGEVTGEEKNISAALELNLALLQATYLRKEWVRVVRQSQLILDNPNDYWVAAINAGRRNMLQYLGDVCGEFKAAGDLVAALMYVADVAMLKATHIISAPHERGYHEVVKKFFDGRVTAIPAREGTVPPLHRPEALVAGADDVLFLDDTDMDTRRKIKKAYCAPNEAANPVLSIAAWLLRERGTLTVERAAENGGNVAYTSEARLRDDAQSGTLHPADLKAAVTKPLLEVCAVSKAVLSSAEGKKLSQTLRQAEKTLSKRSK
As to the kind of experiment: Trypanosoma cruzi tyrosyl tRNA synthetase (TcYRS) _High Tyrosine SOP. Note: in the data most compounds retested in dose-response had high values. It is filed as functional. To be noted: 30 µM.

The target in experiment [10] is T4, Tyrosyl-tRNA synthetase, putative (Trypanosoma cruzi (strain CL Brener)). As to the kind of experiment: Trypanosoma cruzi tyrosyl tRNA synthetase (TcYRS) SOP. Type of experiment: functional. To be noted: 30 µM.
The target in experiment [11] is Chromo domain-containing protein 1 (Saccharomyces cerevisiae (strain ATCC 204508 / S288c) (Baker's yeast)) (UniProt P32657). In words: ScCHD-1 Enzyme Inhibition Assay. Note: in the data most compounds retested in dose-response had high values. It is filed as functional. The settings on record: 30 µM.
Sequence of Chromo domain-containing protein 1 (Saccharomyces cerevisiae (strain ATCC 204508 / S288c) (Baker's yeast)) (P32657 whole entry, the tested form may be a part): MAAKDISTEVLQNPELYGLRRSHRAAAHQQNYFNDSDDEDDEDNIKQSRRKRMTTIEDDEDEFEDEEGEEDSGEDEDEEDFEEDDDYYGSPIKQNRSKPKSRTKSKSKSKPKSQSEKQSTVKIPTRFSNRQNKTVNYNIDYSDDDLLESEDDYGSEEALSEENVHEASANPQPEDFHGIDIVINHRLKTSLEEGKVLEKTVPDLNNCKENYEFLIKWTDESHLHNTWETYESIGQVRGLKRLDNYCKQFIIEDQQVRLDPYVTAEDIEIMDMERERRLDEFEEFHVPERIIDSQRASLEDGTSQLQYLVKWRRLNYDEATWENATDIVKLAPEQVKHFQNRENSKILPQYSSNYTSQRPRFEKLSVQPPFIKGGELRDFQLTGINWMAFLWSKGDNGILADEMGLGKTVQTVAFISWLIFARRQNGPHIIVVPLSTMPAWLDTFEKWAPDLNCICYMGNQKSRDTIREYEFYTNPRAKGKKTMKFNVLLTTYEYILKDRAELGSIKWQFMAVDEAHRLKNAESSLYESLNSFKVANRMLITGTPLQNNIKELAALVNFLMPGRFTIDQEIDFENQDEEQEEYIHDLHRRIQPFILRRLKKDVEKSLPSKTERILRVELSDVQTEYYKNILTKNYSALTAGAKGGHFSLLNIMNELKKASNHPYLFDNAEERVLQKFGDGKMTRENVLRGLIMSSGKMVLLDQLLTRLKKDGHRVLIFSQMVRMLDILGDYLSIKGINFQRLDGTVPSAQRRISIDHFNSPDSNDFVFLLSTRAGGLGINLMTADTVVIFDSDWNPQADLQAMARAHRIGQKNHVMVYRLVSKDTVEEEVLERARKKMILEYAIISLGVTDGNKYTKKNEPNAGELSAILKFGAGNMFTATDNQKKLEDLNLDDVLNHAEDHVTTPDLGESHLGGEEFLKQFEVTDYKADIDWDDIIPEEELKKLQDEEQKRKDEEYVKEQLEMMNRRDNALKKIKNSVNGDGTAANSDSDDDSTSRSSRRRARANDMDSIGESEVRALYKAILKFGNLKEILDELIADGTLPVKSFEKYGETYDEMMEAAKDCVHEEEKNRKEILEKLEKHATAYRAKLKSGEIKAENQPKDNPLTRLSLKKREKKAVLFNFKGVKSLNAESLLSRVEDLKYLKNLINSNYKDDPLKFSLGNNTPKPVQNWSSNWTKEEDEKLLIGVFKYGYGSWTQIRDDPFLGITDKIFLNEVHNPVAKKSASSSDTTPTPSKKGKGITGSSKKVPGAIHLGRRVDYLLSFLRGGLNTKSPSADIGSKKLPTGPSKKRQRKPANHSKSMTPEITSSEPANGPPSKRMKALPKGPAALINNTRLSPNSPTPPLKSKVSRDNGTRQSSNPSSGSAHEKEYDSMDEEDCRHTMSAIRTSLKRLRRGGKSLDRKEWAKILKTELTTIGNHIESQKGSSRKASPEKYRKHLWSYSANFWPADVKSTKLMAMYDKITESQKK

The results in this text go back to ChEMBL document CHEMBL3988442, “University of Dundee, Small-Polar-MMV Screening Library” (2021).

For some of these results: Entries with a potency or affinity are not part of this list.

Sequence of Protein translocase subunit SecA (Escherichia coli (strain K12)) (P10408 whole entry): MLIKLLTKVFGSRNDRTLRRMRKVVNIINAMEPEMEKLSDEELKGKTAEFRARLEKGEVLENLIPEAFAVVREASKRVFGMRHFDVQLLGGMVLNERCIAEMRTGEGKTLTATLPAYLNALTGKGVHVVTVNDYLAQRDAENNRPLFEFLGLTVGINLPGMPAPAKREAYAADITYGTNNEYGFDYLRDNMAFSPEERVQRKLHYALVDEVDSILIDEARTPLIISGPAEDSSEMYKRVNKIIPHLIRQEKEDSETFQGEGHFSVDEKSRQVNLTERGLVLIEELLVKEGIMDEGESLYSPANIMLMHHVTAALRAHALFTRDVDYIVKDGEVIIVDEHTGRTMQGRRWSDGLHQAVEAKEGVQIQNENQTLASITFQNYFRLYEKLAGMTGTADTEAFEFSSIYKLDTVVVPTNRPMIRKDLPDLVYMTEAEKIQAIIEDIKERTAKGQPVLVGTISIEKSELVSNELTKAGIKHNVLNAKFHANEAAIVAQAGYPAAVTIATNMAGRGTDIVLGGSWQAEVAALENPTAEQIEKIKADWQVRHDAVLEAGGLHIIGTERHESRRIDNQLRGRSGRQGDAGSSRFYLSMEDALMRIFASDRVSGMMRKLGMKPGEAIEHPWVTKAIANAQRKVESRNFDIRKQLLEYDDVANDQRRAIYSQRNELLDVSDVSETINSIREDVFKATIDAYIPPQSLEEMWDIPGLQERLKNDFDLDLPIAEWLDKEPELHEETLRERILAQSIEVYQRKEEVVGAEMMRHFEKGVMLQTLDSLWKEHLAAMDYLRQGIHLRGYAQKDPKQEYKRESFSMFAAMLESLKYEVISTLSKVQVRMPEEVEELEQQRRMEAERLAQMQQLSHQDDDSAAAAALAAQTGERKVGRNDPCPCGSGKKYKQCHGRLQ
Sequence of Sialic acid-binding Ig-like lectin 9 (Homo sapiens) (Q9Y336 whole entry): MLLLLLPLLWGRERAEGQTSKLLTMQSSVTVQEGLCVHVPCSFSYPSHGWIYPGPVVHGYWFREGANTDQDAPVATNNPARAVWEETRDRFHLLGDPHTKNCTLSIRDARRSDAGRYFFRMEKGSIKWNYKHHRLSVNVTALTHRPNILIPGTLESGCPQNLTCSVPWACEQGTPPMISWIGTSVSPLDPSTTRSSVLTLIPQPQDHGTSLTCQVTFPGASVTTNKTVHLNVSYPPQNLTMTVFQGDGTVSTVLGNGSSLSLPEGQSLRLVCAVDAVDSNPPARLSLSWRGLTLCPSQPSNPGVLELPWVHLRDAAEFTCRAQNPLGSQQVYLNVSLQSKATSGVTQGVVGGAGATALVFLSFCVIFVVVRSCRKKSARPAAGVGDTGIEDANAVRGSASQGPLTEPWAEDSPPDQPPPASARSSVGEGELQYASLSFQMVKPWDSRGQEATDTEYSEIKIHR

On to `O=S(=O)(CCNCc1ccc2c(c1)CCO2)N1CCOCC1`, for which the Percent Effect in experiment [1] is -6.32%; in experiment [2], -2.7%; in [3], -3.09%; in experiment [4], 10.1%; in [5], -3.67%; in [6], -3.33%. Further, the Percent Effect in [7] is 11.7%; in experiment [8], -0.791%; in experiment [9], -0.529%; in experiment [10], -4.88%; in experiment [11], -4.8%.

With `CS(=O)(=O)NCc1cnc2n1CCN(Cc1ccsc1)CC2`, the Percent Effect in experiment [1] is 1.5%; in experiment [2] it was 21.9%; in [3], -6.69%; in experiment [4] it was 5.11%; in experiment [5], -5.16%; in experiment [6] it was -18%. For the same compound, the Percent Effect in experiment [7] is 14.6%; in [8] it was 18.3%; in experiment [9], 8.33%; in experiment [10], 3.7%; in experiment [11] it was 0.00549%.

Consider `CN1CCCC[C@@H]2[C@H]1[C@@H](c1ccccc1)CCN2C(=O)c1cnccn1`, for which the Percent Effect was -4.56% in [1]; 1.35% in experiment [2]; 4.14% in experiment [3]; 1.98% in experiment [4]; 0.988% in [5]; -3.48% in experiment [6]. Moreover, the Percent Effect was 21.2% in [7]; -2.99% in experiment [8]; 5.38% in [9]; 11.7% in experiment [10]; -17.5% in experiment [11].

`CNC(=O)CS(=O)(=O)C1CCN(S(=O)(=O)c2c(F)cccc2F)CC1`: the Percent Effect in experiment [1] is -2.05%; in experiment [2], -2.74%; in experiment [3] it was 6.92%; in experiment [4], 0.634%; in [5], 5.68%; in experiment [6], -1.82%. Besides, the Percent Effect is 3.9% in experiment [7]; -17.8% in [8]; 1.07% in experiment [9]; 0% in experiment [10]; -1.05% in experiment [11].

In the case of `Cc1ccc(NC(=O)CNc2cccc3c2CCCC3)c(Br)c1`, the Percent Effect was -0.516% in [1]; 0% in [2]; -8.17% in experiment [3]; 10.7% in [4]; 1.07% in experiment [5]; 27.1% in experiment [6]. The Percent Effect in experiment [7] was 12.3%; in [8], -16%; in [9], 5.38%; in experiment [10], 6.17%; in experiment [11] it was -12.9%.

For the compound `CC(NC(=O)c1cccs1)C(=O)NCc1ccccc1CN1CCCC1` (stereo unspecified), the Percent Effect was -4.29% in [1]; 23.4% in experiment [2]; -5.29% in [3]; 2.04% in experiment [4]; 4.12% in experiment [5]; 3.2% in [6]. For the same compound, the Percent Effect in experiment [7] was 12.5%; in experiment [8] it was 5.06%; in experiment [9] it was 12.6%; in experiment [10], 21.9%; in [11], -11.2%.

For the compound `CCN(CC1CCCO1)C(=O)Nc1cc(C(=O)OC)ccc1F` (stereo unspecified), the Percent Effect in experiment [1] was -2.67%; in [2] it was 7.59%; in experiment [3], 1.58%; in experiment [4], 13.4%; in experiment [5], -1.98%; in experiment [6] it was 1.9%. For the same compound, the Percent Effect in [7] is 2.21%; in [8], 0.11%; in experiment [9], 3.45%; in experiment [10], 8.86%; in [11], -8.28%.

As for `O=C(NCC1CCOC1)N1CCN(Cc2ccc3c(c2)CCO3)CC1` (stereo unspecified), the Percent Effect in experiment [1] is -2.3%; in [2] it was 15.8%; in experiment [3], -4.31%; in experiment [4], -5.79%; in experiment [5], 2.33%; in [6], -5.4%. The Percent Effect was 4.99% in experiment [7]; -17.4% in [8]; 9.36% in experiment [9]; 23.5% in [10]; -7.08% in [11].

`COCCO[C@H]1CCN(C(=O)C2CCOCC2)[C@H]1Cc1ccncc1`: the Percent Effect was -1.4% in [1]; 16% in experiment [2]; -6.31% in experiment [3]; -6.51% in experiment [4]; -3.94% in experiment [5]; -1.17% in [6]. The Percent Effect in experiment [7] was 9.6%; in experiment [8], 16.1%; in experiment [9] it was 2.13%; in experiment [10], 6.41%; in experiment [11], -2.62%.

`COc1cccc2c1ccn2CCNC(=O)C(C)C`: the Percent Effect in experiment [1] was -1.68%; in experiment [2], 20%; in experiment [3] it was 0.539%; in experiment [4], 3.44%; in [5] it was 0.393%; in experiment [6], -1.94%. Moreover, the Percent Effect in [7] was 18.5%; in [8], 26.9%; in [9], 7.41%; in [10], 12.8%; in experiment [11], -3.78%.

On to `Cc1csc(CNC(=O)Nc2cc(C(F)(F)F)c[nH]c2=O)n1`, for which the Percent Effect in experiment [1] was -1.61%; in [2], 6.94%; in experiment [3], 2.39%; in [4], 2.89%; in [5] it was 6.71%; in experiment [6], 1.77%. Besides, the Percent Effect was 13.3% in experiment [7]; 8.26% in [8]; 7.37% in [9]; 10.3% in experiment [10]; -3.2% in [11].
